# Results taken from PubChem BioAssay (NCATS).
# Where “and” joins values, the source holds several entries; their conditions need not be identical. Equal values may be shown once. Inconclusive results are not listed. A call without a number means that no potency is given here. Calls of active or inactive are those of the source. Unless noted, calls come from the whole dose curve; as a rule, active = well fitted curve in the direction sought with a large enough effect; inconclusive = small, poorly fitted or top-dose-only effect, or another doubt; inactive = no such curve, though single readings can be large; an effect the other way counts as inactive or inconclusive.
# Key:
# [1] = Cytotoxicity counterscreen for NFkB agonists and antagonists (AID 624476);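 note: cells exposed to compound for 48 hours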; note: potency is the fitted concentration of half-maximal effect
# [2] = qHTS Assay for Identification of Small Molecule Agonists for NFkB Signaling Pathway. (AID 624478)
# How it was run: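 NFkB-bla ME-180 cells (beta-lactamase reporter under NFkB response element) were plated overnight, treated with compound plus TNF alpha at 10 pM final (its EC50) for 5 hrs at 37 C, then loaded with LiveBLAzer substrate for 2 hrs.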
# [3] = qHTS Assay for Identification of Small Molecule Antagonists for NFkB Signaling Pathway. (AID 624479; calls by dose curve;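 note: pathway stimulated with TNF alpha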; note: potency is the fitted concentration of half-maximal effect)
# [4] = Cell Proliferation Assay against the TMD8 Cell Line (AID 651645); settings: TMD8 DLBCL cell line proliferation/viability; at 46.1 µM (top of the series) unless noted;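 note: cells exposed to compound for 48 h before reading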
# How it was run: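 Viability by CellTiter-Glo after 48 h compound exposure of 500 log-phase TMD8 cells per well (RPMI, 5% FBS). Percent activity scaled between DMSO (100%) and 9.2 uM final bortezomib (0%).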
# [5] = Cell Proliferation Assay against the HBL1 Cell Line (AID 651646); settings: HBL1 DLBCL cells; at 46.1 µM (top of the series) unless noted;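 note: cells exposed to compound for 48 h before reading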
# How it was run: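 500 log-phase HBL1 cells per well in phenol red-free RPMI with 5% FBS were treated with compounds for 48 h at 37 °C, 5% CO2. Viability was read by CellTiter-Glo luminescence, normalized to DMSO (100%) and 9.2 uM bortezomib final (0%).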
# [6] = target: Tyrosine-protein kinase Yes (Homo sapiens) (UniProt P07947); assay: qHTS for small molecule inhibitors of Yes1 kinase: Primary Screen (AID 686947); note: nearly all actives have a fitted effect of over 60% in size; note: potency is the fitted concentration of half-maximal effect
# How it was run: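 ADP-Glo luminescence readout; final 4 nM Yes1, 0.1 mM ATP, 0.3 mg/mL poly(E4Y), Tris pH 7.5, MgCl2, DTT, Brij-35. 20 min compound preincubation, 60 min reaction at RT. Normalized to DMSO wells with and without enzyme.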
# [7] = Cell Proliferation Assay against the TMD8 Cell Line (Caspase readout at 8 hrs) (AID 651713)
# How it was run: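 TMD8 cells (500/well) in phenol red-free RPMI with 5% FBS were treated with compounds for 8 h at 37C, 5% CO2. Caspase-Glo 3/7 luminescence was read after 15 min at room temperature and normalised to DMSO (0%) and 9.2 uM bortezomib (100%).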
# [8] = Cell Proliferation Assay against the TMD8 Cell Line (Caspase readout at 16 hrs) (AID 651712)
# How it was run: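 TMD8 cells (500/well) in phenol-red-free RPMI with glutamine, 5% FBS, were exposed to compounds for 16 h at 37 °C. Caspase 3/7 activation was read by Caspase-Glo luminescence; percent activity normalised to DMSO (0%) and 9.2 uM bortezomib final (100%).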
# [9] = qHTS assay for small molecule agonists of the antioxidant response element (ARE) signaling pathway (AID 651741; active = well fitted activation curve with a large enough effect in the signal ratio; the % refers to the signal ratio)
# How it was run: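 ARE-bla HepG2 cells (beta-lactamase reporter under ARE control) were plated at 2,000 cells/well, preincubated 5 h at 37 C/5% CO2, then treated with DMSO-dissolved compounds for 16 h at 37 C; LiveBLAzer B/G FRET substrate added, fluorescence read after 2 h at room temperature.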
# [10] = qHTS assay for small molecule activators of the nuclear factor-kappa B (NF-kB) signaling pathway (AID 651749; active = well fitted activation curve with a large enough effect in the signal ratio; the % refers to the signal ratio); settings: NF-kB-bla ME-180 cells, beta-lactamase FRET ratio, 16 h; stronger effect = higher value
# How it was run: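 ME-180 cells stably carrying a beta-lactamase reporter under an NF-kB response element were exposed to compound or DMSO vehicle for 16 hr at 37C, 5% CO2. Pathway activation was read by FRET, since reporter expression disrupts FRET.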
# [11] = target: Tumor necrosis factor (Homo sapiens) (UniProt P01375); assay: qHTS assay to identify small molecules that stimulate Tumor Necrosis Factor-alpha (TNF-alpha) secretion (AID 651757; active = well fitted curve in the direction sought with a large enough effect in the signal ratio; the % refers to the signal ratio)
# How it was run: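 THP-1 cells were exposed to compounds for 17 hrs at 37 C, after which secreted TNF-alpha was measured by homogeneous HTRF (TR-FRET) using cryptate- and XL665-labeled anti-TNF-alpha antibodies, read after 3 hr at room temperature.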
# [12] = qHTS assay to identify small molecules that stimulate interleukin-8 (IL-8) secretion (AID 651758; active = well fitted activation curve with a large enough effect in the signal ratio; the % refers to the signal ratio)
# How it was run: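 THP-1, 2000 cells/well; cpd 16 h, 37 C; add cryptate + XL665 anti-IL-8 Abs; RT 1-3 h; TR-FRET read.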
# Sequence of Tyrosine-protein kinase Yes (Homo sapiens) (P07947 whole entry, looked up): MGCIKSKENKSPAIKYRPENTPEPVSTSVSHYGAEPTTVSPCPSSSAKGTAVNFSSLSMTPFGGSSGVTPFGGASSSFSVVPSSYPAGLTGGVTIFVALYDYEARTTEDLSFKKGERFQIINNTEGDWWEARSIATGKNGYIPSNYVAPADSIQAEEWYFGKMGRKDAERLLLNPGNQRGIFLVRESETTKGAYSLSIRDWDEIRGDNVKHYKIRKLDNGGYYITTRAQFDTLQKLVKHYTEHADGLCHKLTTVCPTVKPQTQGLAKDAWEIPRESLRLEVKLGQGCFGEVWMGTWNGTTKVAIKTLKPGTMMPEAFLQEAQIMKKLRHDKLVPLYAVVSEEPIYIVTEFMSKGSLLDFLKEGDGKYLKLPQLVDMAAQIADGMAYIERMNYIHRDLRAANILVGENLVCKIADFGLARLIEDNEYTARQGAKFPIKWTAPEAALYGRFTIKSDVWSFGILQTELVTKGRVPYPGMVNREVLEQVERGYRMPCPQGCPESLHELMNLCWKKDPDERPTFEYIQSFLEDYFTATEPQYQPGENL
# Sequence of Tumor necrosis factor (Homo sapiens) (P01375 whole entry, looked up): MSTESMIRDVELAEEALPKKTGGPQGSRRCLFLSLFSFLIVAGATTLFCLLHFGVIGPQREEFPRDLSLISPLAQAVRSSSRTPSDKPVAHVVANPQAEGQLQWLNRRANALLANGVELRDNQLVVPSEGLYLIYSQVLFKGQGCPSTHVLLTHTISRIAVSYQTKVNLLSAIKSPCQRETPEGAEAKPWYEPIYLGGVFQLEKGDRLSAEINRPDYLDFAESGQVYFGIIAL
smiles,measurement,setting,value
Cn1cc(-c2ccc3nnc(C(F)(F)c4ccc5ncccc5c4)n3n2)cn1,Potency,[1],inactive
same,outcome,[2],inactive
same,Potency,[3],inactive
same,viability (% of control),[4],76.9%
same,"viability, percent of control",[5],86.8%
same,Potency,[6],inactive
CCCCCCCc1ccc(CCc2cccc(O)c2C(=O)O)cc1,Potency,[1],23.5 µM (active)
same,outcome,[2],inactive
same,viability (% of control),[4],64.1%
same,"viability, percent of control",[5],51.5%
Cc1cc(-c2ccc(CC(=O)Nc3ccc(-c4cccnc4)cc3)cc2)ccn1,Potency,[1],inactive
same,outcome,[2],inactive
same,Potency,[3],inactive
same,viability (% of control),[4],62.3%
same,"viability, percent of control",[5],101%
same,Potency,[6],inactive
Cc1cccc(-c2nn(C(=S)Nc3ccccc3)cc2-c2ccnc3ccccc23)n1,Potency,[1],inactive
same,outcome,[2],inactive
same,viability (% of control),[4],60.3%
same,"viability, percent of control",[5],94.2%
same,Potency,[7],inactive
same,Potency,[6],2.44 µM (active)
COc1cc(Nc2ncc3c(n2)-c2ccc(Cl)cc2C(c2c(F)cccc2OC)=NC3)ccc1C(=O)O,outcome,[2],inactive
same,Potency,[3],inactive
same,viability (% of control),[4],31.4%
same,"viability, percent of control",[5],53%
Cc1cc(SCc2sc(-c3ccc(C(F)(F)F)cc3)nc2C)ccc1OCC(=O)O,outcome,[2],inactive
same,viability (% of control),[4],88.2%
same,"viability, percent of control",[5],114%
same,Potency,[7],inactive
same,Potency,[6],inactive
COCCNCCCn1c(C(=O)CF)c(-c2ccc(C)cc2)c2c(N)ncnc21,Potency,[1],inactive
same,Potency,[3],inactive
same,viability (% of control),[4],75.8%
same,"viability, percent of control",[5],86.2%
same,Potency,[8],inactive
same,Potency,[7],inactive
same,Potency,[6],inactive
Oc1cccc(-c2nc(N3CCOCC3)c3oc4ncccc4c3n2)c1,Potency,[1],0.0833 µM (active)
same,outcome,[2],inactive
same,viability (% of control),[4],16.2%
same,"viability, percent of control",[5],42.6%
same,Potency,[6],inactive
Cc1c(CCOc2ccc(C(=O)O)cc2)c2cc(Cl)ccc2n1C(c1ccccc1)c1ccccc1,outcome,[2],inactive
same,viability (% of control),[4],79.3%
same,"viability, percent of control",[5],34.4%
same,Potency,[8],inactive
same,Potency,[7],inactive
Cc1cc2c(F)c(Oc3ncnn4cc(OC[C@@H](C)O)c(C)c34)ccc2[nH]1,outcome,[2],inactive
same,viability (% of control),[4],42.5%
same,"viability, percent of control",[5],34.5%
same,Potency,[7],inactive
CC1(C)CNc2cc(NC(=O)c3cccnc3NCc3ccncc3)ccc21,Potency,[1],inactive
same,outcome,[2],inactive
same,viability (% of control),[4],49.2%
same,"viability, percent of control",[5],86%
same,Potency,[7],inactive
CCOc1ccc(Cc2cc([C@@H]3O[C@H](CO)[C@@H](O)[C@H](O)[C@@H]3O)ccc2Cl)cc1,Potency,[1],inactive
same,outcome,[2],inactive
same,viability (% of control),[4],87.2%
same,"viability, percent of control",[5],94.2%
same,Potency,[6],inactive
O=C(OCC#CCSc1nnc(-c2ccc3ccccc3c2)o1)c1cc2ccccc2s1,Potency,[1],inactive
same,Potency,[3],inactive
same,viability (% of control),[4],90%
same,"viability, percent of control",[5],86.3%
same,Potency,[8],inactive
same,Potency,[7],inactive
same,Potency,[6],inactive
CCC(C)(C)C(=O)O[C@H]1C[C@@H](C)C=C2C=C[C@H](C)[C@H](CC[C@@H]3C[C@@H](O)CC(=O)O3)[C@H]21,viability (% of control),[4],80.7% [at 15.4 µM]
same,"viability, percent of control",[5],94.3% [at 15.4 µM]
same,Potency,[6],inactive
COc1ccc(C2=N[C@H](c3ccc(Cl)cc3)[C@H](c3ccc(Cl)cc3)N2C(=O)N2CCNC(=O)C2)c(OC(C)C)c1,Potency,[1],inactive
same,outcome,[2],inactive
same,viability (% of control),[4],7.72%
same,"viability, percent of control",[5],66.4%
same,Potency,[6],12.2 µM (active)
CCCC(CCC)C(=O)O,Potency,[9],inactive
same,activation,[10],0.312% (inactive) and -3.31% (inactive) and -0.945% (inactive)
same,outcome,[11],inactive
same,outcome,[12],inactive
Cc1cc([C@@H](C)Nc2ccccc2C(=O)O)c2nc(N3CCOCC3)cc(=O)n2c1,outcome,[2],inactive
same,Potency,[3],inactive
same,viability (% of control),[4],14.9%
same,"viability, percent of control",[5],45.6%
same,Potency,[7],inactive
same,Potency,[6],inactive
CCC(C)n1ncn(-c2ccc(N3CCN(c4ccc(OC[C@H]5CO[C@](Cn6cncn6)(c6ccc(Cl)cc6Cl)O5)cc4)CC3)cc2)c1=O (stereo not given in full),viability (% of control),[4],77.9%
same,"viability, percent of control",[5],77%
same,Potency,[8],inactive
same,Potency,[7],inactive
same,Potency,[6],inactive
Cc1ccccc1C(C(=O)NC1CCCC1)N(C(=O)Cn1cnc2ccccc21)c1cccc(F)c1 (stereo not given),Potency,[6],inactive
O=C(NOC[C@H](O)CO)c1ccc(F)c(F)c1Nc1ccc(I)cc1F,outcome,[2],inactive
same,Potency,[3],inactive
same,viability (% of control),[4],79.1%
same,Potency,[8],inactive
same,Potency,[6],inactive
COc1ccc(COc2cc3oc(=O)c4cc(C(C)O)ccc4c3cc2OC)cc1 (stereo not given),Potency,[3],inactive
same,viability (% of control),[4],57.4%
same,"viability, percent of control",[5],45.7%
same,Potency,[6],inactive
CN(C)C(=O)c1ccc(S(=O)(=O)c2ccc(NC(=O)[C@@](C)(O)C(F)(F)F)c(Cl)c2)cc1,outcome,[2],inactive
same,Potency,[3],inactive
same,viability (% of control),[4],73%
same,"viability, percent of control",[5],86.5%
same,Potency,[8],inactive
same,Potency,[7],inactive
Cc1ccc(-n2nc(C(C)(C)C)cc2NC(=O)Nc2ccc(OCCN3CCOCC3)c3ccccc23)cc1,Potency,[1],inactive
same,outcome,[2],inactive
same,viability (% of control),[4],66.7%
same,"viability, percent of control",[5],65.5%
same,Potency,[7],inactive
COc1ccc(-c2c(-c3ccc(O)cc3O)n[nH]c2C)cc1,Potency,[1],inactive
same,outcome,[2],inactive
same,viability (% of control),[4],86.4%
same,"viability, percent of control",[5],72.3%
same,Potency,[7],inactive
same,Potency,[6],8.67 µM (active)
CC(C)(C)OC(=O)CN(Cc1ccc(Cl)cc1)Cc1ccc([N+](=O)[O-])s1,outcome,[2],inactive
same,Potency,[3],inactive
same,viability (% of control),[4],7.07%
same,"viability, percent of control",[5],47%
same,Potency,[7],inactive
O=C(Nc1ccc(F)c(C(F)(F)F)c1)Nc1nnc(-c2ccncc2)s1,Potency,[6],inactive
COc1cc2nccc(Oc3ccc(NC(=O)NC4CC4)c(Cl)c3)c2cc1C(N)=O,outcome,[2],inactive
same,Potency,[3],18.8 µM (active)
same,viability (% of control),[4],30.4%
same,"viability, percent of control",[5],83.1%
same,Potency,[6],3.45 µM (active)
